# TSG101-PTAP inh: blocks PTAP/TSG101 interaction to inhibit HIV-1 budding; Q99816; Fluorescence polarization, FITC-PTAP peptide / Tsg101 binding; Potency, µM (series often up to 115 µM), usual class: inhibitors; 340,000 tested, under 10 active; AID 493005; active = well fitted inhibition curve with a large enough effect in the main read-out, with a control signal flat, not every such curve was filed as active; inconclusive = small, poorly fitted or top-dose-only effect, or effect the other way, or a change in a side signal; inactive = no such curve, though single readings can be large or run the other way
# Target sequence (Q99816 whole entry, looked up): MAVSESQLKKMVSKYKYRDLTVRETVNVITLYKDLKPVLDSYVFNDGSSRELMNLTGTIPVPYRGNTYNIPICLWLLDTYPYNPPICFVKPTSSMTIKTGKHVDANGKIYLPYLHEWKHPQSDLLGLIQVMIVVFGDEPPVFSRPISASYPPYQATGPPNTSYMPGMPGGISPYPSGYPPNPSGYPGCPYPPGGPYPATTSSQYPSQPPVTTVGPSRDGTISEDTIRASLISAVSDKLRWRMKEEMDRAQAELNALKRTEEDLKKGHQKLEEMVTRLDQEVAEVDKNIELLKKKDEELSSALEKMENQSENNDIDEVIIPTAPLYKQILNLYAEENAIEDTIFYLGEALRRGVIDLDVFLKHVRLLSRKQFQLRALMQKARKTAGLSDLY
#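 Compounds were pin-transferred onto Tsg101 binding domain (10 uM final) in HEPES pH 7.5 buffer, then FITC-PTAP peptide was added at 50 nM final. After 20 min at RT, polarization reported peptide displacement across a qHTS concentration series.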
# Vif-APOBEC3F blk: inhibitors of Vif-A3F interaction; HeLa A3F-eYFP + Vif (tagged APOBEC3F with the HIV-1 protein that degrades it), YFP fluorescence increase; Potency, µM (series often up to 46.1 µM); hit rate 0.2% among 390,000; note: nearly all actives have a fitted effect of over 65% in size
#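 HeLa cells stably expressing Vif plus C-terminally eYFP-tagged A3F were seeded, incubated overnight at 37 deg C, dosed with compound, incubated overnight again at 37 deg C. Yellow fluorescence (Ex 488/Em 500-530) reported blocked Vif-mediated A3F-eYFP degradation.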
# S-ASM inh: inhibitors of human secretory acid sphingomyelinase; P17405; placental ASM, HMU-PC fluorogenic substrate, 60 min; Potency, µM (highest dose often 57.5 µM), most hits filed as inhibitors; hit rate 0.006% among 340,000
#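 Human placenta-derived ASM enzyme was preincubated with compound for 10 minutes at room temperature, then given fluorogenic substrate HMU-PC0 (9 uM final) for 60 minutes at 37 °C; a pH 10 stop preceded fluorescence reading at Ex 386/Em 447 nm.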
# 12-LOX inh: ALOX12 (human) lipoxygenase inhibition; purified 12hLO, xylenol orange hydroperoxide absorbance; hit rate 1.1% among 580,000; Potency, µM (doses to about 108 µM), most hits filed as inhibitors; P18054
#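 Purified human 12hLO (150 nM final) in 25 mM Hepes, 0.01% Triton X-100, pH 7.0 was preincubated 15 min at room temperature with compound. Then 40 uM arachidonic acid was added, 30 min. Hydroperoxide was read by Fe-XO absorbance ratio 573/405 nm.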
# Akt phos inh: Akt phosphorylation inhibition | Neuro2A IGF-stimulated pAkt S473 HTRF, 20 min; stronger effect = lower value | activity change, % for hits at 50 µM | hit rate 0.32% among 360,000 | AID 651550; in the data active = activity change below about -80%; inconclusive = mostly about -51% to -80%
#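 Single-point screen (50 µM final compound) in Neuro2A cells stimulated 20 min with 6 nM IGF at 37 deg C. After lysis, Ser473-phosphorylated Akt read by HTRF (ex 330 nm, em 615/665 nm) as the 665/615 ratio.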
# Vif-A3G inh: Vif-A3G binding inhibition | Q9HC16 | HeLa A3G-eYFP + Vif (tagged APOBEC3G with the HIV-1 protein that degrades it), YFP fluorescence, overnight | Potency, µM (highest dose often 46.1 µM), hits mostly inhibitors | hit rate 0.076% among 410,000; note: nearly all actives have a fitted effect of over 60% in size
# Target sequence (Q9HC16 whole entry, looked up): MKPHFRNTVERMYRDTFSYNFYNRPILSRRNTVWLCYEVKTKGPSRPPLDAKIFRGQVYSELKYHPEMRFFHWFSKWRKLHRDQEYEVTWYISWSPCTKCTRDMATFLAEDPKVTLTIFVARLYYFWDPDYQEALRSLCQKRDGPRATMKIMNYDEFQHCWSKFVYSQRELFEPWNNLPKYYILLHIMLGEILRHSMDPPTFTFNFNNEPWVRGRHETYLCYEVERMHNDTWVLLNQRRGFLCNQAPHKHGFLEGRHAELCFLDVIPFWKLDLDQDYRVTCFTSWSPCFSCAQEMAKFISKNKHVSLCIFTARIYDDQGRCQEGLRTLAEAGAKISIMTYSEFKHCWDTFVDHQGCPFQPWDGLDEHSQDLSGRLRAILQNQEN
#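 Read-out is eYFP fluorescence (Ex 488/Em 500-530) from Vif-expressing HeLa A3G-eYFP cells; more signal means A3G escaped Vif-mediated degradation. Cells plated overnight, compound pinned in, incubated overnight at 37 deg C.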
# A number is an active result; - = inactive; ? = inconclusive; . = no result given; ! = not active in a repeat. An excerpt weighted towards active compounds, which were near 1.4% of everything screened. Unless noted, calls come from the whole dose curve; as a rule, active = well fitted curve in the direction sought with a large enough effect; inconclusive = small, poorly fitted or top-dose-only effect, or another doubt; inactive = no such curve, though single readings can be large; an effect the other way counts as inactive or inconclusive.
SMILES,TSG101-PTAP inh,Vif-APOBEC3F blk,S-ASM inh,12-LOX inh,Akt phos inh,Vif-A3G inh
COc1ccc2c(c1)C(n1c(C)ccc1C)C(=O)N2Cc1ccc(C(F)(F)F)cc1 (stereo not drawn),.,.,.,13µM,.,.
CC1(Br)C(Sc2ccccc2[N+](=O)[O-])=Nc2ccccc21 (stereo not drawn),.,.,.,7.9µM,-,.
Cc1nc(SCC(=O)NCc2ccc(S(=O)(=O)N3CCOCC3)cc2)n(C2CCCC2)c1C,.,.,.,-,.,.
CCOC(=O)c1sc(NC(=O)c2c(OC)cccc2OC)nc1C,-,-,-,-,-119%,-
Cc1ccc(OC(=O)C(C)Oc2ccc(Cl)cc2Cl)c(C)c1 (stereo not drawn),.,.,.,-,.,.
CCOC(=O)C1(CCOc2ccccc2)CCN(Cc2cccc(OC)c2O)CC1,-,-,-,7.1µM,-,-
Clc1ccc(OCCn2ccnc2)c(Br)c1,-,-,-,3.2µM,-,-
O=C1N(Cc2cccnc2)C(=O)C2(CCN(Cc3cc(F)ccc3F)CC2)N1CCc1ccccc1,.,.,.,-,.,.
COc1ccc(C(=NNc2ccccc2C(=O)O)c2ccc(OC)cc2)cc1,-,-,-,?,-,-
COc1ccc(C(=O)c2sc(Nc3ccc(NC(C)=O)cc3)nc2C)cc1,-,-,-,-,-,-
COCCCNC(=O)Cn1ccc2c(Cl)cccc21,.,.,.,-,.,.
N#Cc1c(-c2ccco2)nc(SCC(=O)Nc2cccc(Cl)c2)[nH]c1=O,-,-,-,22µM,-,-
CCOC(=O)CN1C=C(c2ccc3ccccc3n2)C(C[N+](=O)[O-])c2ccccc21 (stereo not drawn),-,?,-,.,-,13µM
Cc1cc(-c2csc(Nc3ccccn3)n2)ccc1F,-,-,-,?,-,-
NC(=O)CSc1oc(-c2ccco2)nc1S(=O)(=O)c1ccc(Cl)cc1,-,-,-,28.2µM,-,-
CCOC(=O)/C=c1\s/c(=C\c2c(OC)ccc3ccccc23)c(=O)n1CC(=O)NCC1CCCO1 (stereo not drawn),-,25.1µM,-,-,-,10µM
O=[N+]([O-])c1ccccc1/C=C/C=N/Nc1ccc(S(=O)(=O)Nc2ccccc2)cc1[N+](=O)[O-],.,.,.,-,.,.
CCN1CCN(c2ccc3cc(S(=O)(=O)N4CCOCC4)ccc3n2)CC1,.,.,.,1.78µM,.,.
CC1=NOC(=O)/C1=C\c1ccc(-c2ccc(Cl)cc2Cl)o1,-,?,-,15.8µM,-,-
COC(=O)c1ccc(CCNC(=O)C(C)C)cc1,.,.,.,-,.,.
O=C1NCCCCCCN(Cc2ccc(C(F)(F)F)cc2)[C@H]2CCC[C@@H]12,.,.,.,-,.,.
COc1ccccc1/C=C/C(=O)NC(=S)NC(C)C,-,-,-,25µM,-,-
N#Cc1cccc(NC(=O)NCCNc2ncccc2C(F)(F)F)c1,.,.,.,-,.,.
C=CCc1ccccc1OCC(=O)OCCNC(=O)c1cccnc1,-,-,-,40µM,-,-
O=C(NCc1ccccc1)N1CCC(N2C(=O)C3(CCCCC3)C2c2ccncc2)CC1 (stereo not drawn),.,.,.,-,.,.
SMILES,TSG101-PTAP inh,Vif-APOBEC3F blk,S-ASM inh,12-LOX inh,Akt phos inh,Vif-A3G inh
Oc1ccc(CN2CC(CNc3ccccc3)C3(C2)CN(c2ccccc2)C3)cc1 (stereo not drawn),.,.,.,63.1µM,.,.
COc1ccccc1-c1ccc(OCCCN2CCC(C(O)(c3ccccc3)c3ccccc3)CC2)cc1,.,.,.,39.8µM,.,.
O=S1OCCSc2sc(=S)sc2SCCO1,.,.,.,28µM,.,.
COCCCN1C(=O)C(O)=C(C(=O)c2ccco2)C1c1ccccc1 (stereo not drawn),-,-,-,?,-108%,-
Cc1cccc2c(=O)c(-c3ccccc3)c(NC(=O)c3ccco3)oc12,.,.,.,-,.,.
O=C(/N=C1\NC(=O)C(F)(C(F)(F)F)S1)NC1CCCCC1 (stereo not drawn),-,-,-,10µM,-,-
Clc1ccccc1-c1nnc2sc(-c3ccco3)nn12,-,-,-,-,-,-
O=C(O)CN1C(=O)/C(=C\c2cc(Br)ccc2OCc2ccccc2Cl)SC1=S,-,-,-,?,-,-
Cc1ccc(C=Nc2ccccc2C(N)=O)s1,-,-,-,-,-,?
O=C(Cc1ccc(F)cc1)NCCc1cnc(-c2ccccc2)[nH]1,.,.,.,-,.,.
O=C(Cn1ccc(=O)[nH]c1=O)NC(c1ccccc1)c1cccs1 (stereo not drawn),.,.,.,-,.,.
CC(C)n1nc(C(=O)NCc2cccs2)c2ccccc2c1=O,.,.,.,-,.,.
COc1ccccc1N1CSC2=C(C#N)C(c3ccc(SC)cc3)CC(=O)N2C1 (stereo not drawn),-,-,-,11µM,-,-
Cc1c2c(=O)n(-c3ccc(F)cc3)[nH]c2cc(=O)n1Cc1ccccc1,.,.,.,11µM,.,.
O=C1OC2(c3ccccc31)c1cc(I)c(O)c(I)c1Oc1c2cc(I)c(O)c1I,.,.,.,1.6µM,.,.
CCn1cc(-c2ccc(C)cc2)cc1C(=O)NC(C)c1ccccn1 (stereo not drawn),.,.,.,-,.,.
COc1ccccc1CCC(=O)N1CCC2(CC1)NC(=O)N(c1ccc(F)cc1)N2,.,.,.,3.2µM,.,.
COCCn1c(=S)[nH]c2ncccc2c1=O,-,-,-,?,-108.9%,-
N#C/C(=C\c1ccc(-c2ccccc2Cl)o1)c1ccc(F)cc1,.,.,.,-,.,.
COc1ccc(-c2nnc3sc(-c4ccccc4C)nn23)cc1OC,.,.,.,-,.,.
COc1cc(C2C(C#N)=C(N)Oc3c2ccc2ccccc32)ccc1OCC(=O)Nc1ccccc1C (stereo not drawn),-,-,-,-,-104%,-
COC(=O)C1=C(C)N(Cc2ccccc2)C(=S)NC1c1ccc(Cl)cc1 (stereo not drawn),.,.,.,35µM,.,.
COc1ccc(/C(C#N)=C\c2ccccc2F)cc1OC,.,.,.,-,.,.
COc1ccccc1N1CCN(CC(=O)Nc2nccs2)CC1,-,-,-,20µM,-,-
CCOc1ccc(CNC(=O)CSc2c3c(nc4cc(Cl)ccc24)CCCC3)cc1,.,-,.,-,.,-
SMILES,TSG101-PTAP inh,Vif-APOBEC3F blk,S-ASM inh,12-LOX inh,Akt phos inh,Vif-A3G inh
Cc1nn(CC(O)c2ccc(F)cc2F)c(=O)c2ccccc12 (stereo not drawn),.,.,.,-,.,.
Cc1noc(C)c1CC(=O)NC1CCCc2c1[nH]c1c(Cl)cccc21 (stereo not drawn),.,.,.,-,.,.
O=C1CC(c2ccccc2)N(Cc2ccncc2)CCCN(C(=O)Nc2ccccc2F)CCN1 (stereo not drawn),.,.,.,-,.,.
O=C(Nc1cccc(F)c1)Nc1c(NC2CCCC2)c2ccccc2oc1=O,.,.,.,-,.,.
Cc1ccc(C)c(/C=C2\CCc3ccccc3C2=O)c1,.,.,.,-,.,.
C=CCOC(=O)C1=C(C)NC(=S)NC1/C=C/c1ccccc1 (stereo not drawn),-,-,-,-,-,-

# Screening data (PubChem BioAssay)
